Myc binder – binds human c-Myc on microarray; AID 624141; calls only; 17,000 compounds, 1.5% hits; P01106; small molecule microarray, His-c-Myc binding, anti-His fluorescence;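 active means spot fluorescence over background with P-value below 7% in all four replicate spots, showing protein binding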;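 further: score is binary with 100 for all four spots passing and 0 otherwise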
Target sequence (P01106 whole entry, looked up): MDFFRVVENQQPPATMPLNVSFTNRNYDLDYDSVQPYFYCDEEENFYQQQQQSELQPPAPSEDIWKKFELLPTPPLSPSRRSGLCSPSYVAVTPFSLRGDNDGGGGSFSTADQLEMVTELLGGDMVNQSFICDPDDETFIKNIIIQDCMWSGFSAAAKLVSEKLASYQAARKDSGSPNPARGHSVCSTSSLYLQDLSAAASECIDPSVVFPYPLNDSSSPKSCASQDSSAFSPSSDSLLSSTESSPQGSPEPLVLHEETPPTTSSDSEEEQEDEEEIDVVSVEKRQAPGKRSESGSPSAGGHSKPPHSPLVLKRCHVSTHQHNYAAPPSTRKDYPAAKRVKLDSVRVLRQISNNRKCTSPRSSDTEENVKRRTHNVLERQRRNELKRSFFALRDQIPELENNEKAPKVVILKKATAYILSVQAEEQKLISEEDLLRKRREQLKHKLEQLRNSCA
STAT3 SMM – binders of human STAT3; calls only; AID 624138; Small molecule microarray, His-STAT3 binding, anti-His fluorescence; P40763; 17,000 compounds, 0.2% hits;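 active means compounds whose four printed spots each show fluorescence over background unusually high for their array block, chance value under 7%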
NFkB SMM – binds human NF-kappa-B p105 on microarray. P19838. Small molecule microarray, anti-His fluorescence binding. calls only. 17,000 compounds, 1.3% hits. AID 624139;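 active means spot fluorescence over background significantly raised, with a chance value under 7% in all four replicate spots of the compound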;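 further: probe protein is his-tagged human p50 processed subunit at 1 µg/ml; raw spot fluorescence signals with no normalization applied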
mut p53 SMM – binders of human mutant p53; small molecule microarray binding, anti-GST fluorescence; calls only; 17,000 compounds, 0.4% hits; AID 624136;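 active means compounds whose four printed spots each glow above background more than chance allows, each with a p-value under 7%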
Starred values were filed as active, the others as inactive. Only some compounds are listed: those with a hit (about 2.1% of all), similar ones and a draw of the others.

Screening C[C@@H]1CCCCO[C@H](CN(C)C(=O)Nc2ccc(C(F)(F)F)cc2)[C@H](C)CN([C@@H](C)CO)C(=O)c2cc(NS(C)(=O)=O)ccc2O1 returned Myc binder inactive, STAT3 SMM active, NFkB SMM inactive and mut p53 SMM inactive.
`Cc1ccc([N+](=O)[O-])cc1NC(=O)CCN1C(=O)c2ccccc2C1=O` gave Myc binder inactive, STAT3 SMM inactive, NFkB SMM inactive and mut p53 SMM inactive.
Screening O=C(O)CSc1c[nH]c2ccccc12 returned Myc binder active, STAT3 SMM inactive, NFkB SMM inactive and mut p53 SMM inactive.
Screening CC12C=CC(=O)C=C1CCC1C2=CCC2(C)C1CC[C@@H]2C(=O)CN1CCN(c2cc(N3CCCC3)nc(N3CCCC3)n2)CC1 (stereo partly drawn) returned Myc binder active, STAT3 SMM inactive, NFkB SMM inactive and mut p53 SMM inactive.
Oc1ccc(Br)cc1CNc1nc2ccccc2[nH]1 was read as Myc binder inactive, STAT3 SMM inactive, NFkB SMM inactive and mut p53 SMM inactive.
O=C(CC1(O)C(=O)N(Cc2ccccc2)c2ccccc21)c1cc2ccccc2oc1=O (stereo not drawn) was read as Myc binder inactive, STAT3 SMM inactive, NFkB SMM inactive and mut p53 SMM inactive.
Screening COc1ccc(S(=O)(=O)N(C)CCc2ccccn2)cc1 returned Myc binder active, STAT3 SMM active, NFkB SMM active and mut p53 SMM inactive.
Screening C[C@H](CO)N1C[C@H](C)[C@@H](CN(C)Cc2ccc(-c3ccccc3)cc2)Oc2ccc(NC(=O)Nc3cccc4ccccc34)cc2CC1=O returned Myc binder inactive, STAT3 SMM inactive, NFkB SMM active and mut p53 SMM inactive.
Screening COc1ccccc1CC(CC(=O)O)C(=O)O (stereo not drawn) returned Myc binder active, STAT3 SMM inactive, NFkB SMM active and mut p53 SMM inactive.
For C=C1CCC2[C@](C)(CCC[C@]2(C)C(=O)O)[C@H]1CC/C(C)=C/C(=O)O (stereo partly drawn) the results were Myc binder inactive, STAT3 SMM inactive, NFkB SMM inactive and mut p53 SMM inactive.
O=C1O[C@@H](c2ccccc2)[C@@H](c2ccccc2)N2[C@@H](c3ccc(OCCO)cc3)[C@]3(C(=O)Nc4ccc(C#CCCO)cc43)[C@@H](C(=O)N3CCCCCCC3)[C@H]12 was read as Myc binder inactive, STAT3 SMM inactive, NFkB SMM inactive and mut p53 SMM inactive.
`C[C@H]1CCCCO[C@H](CN(C)C(=O)CCC(F)(F)F)[C@@H](C)CN([C@@H](C)CO)C(=O)c2cc(NC(=O)CCC(F)(F)F)ccc2O1` gave Myc binder inactive, STAT3 SMM inactive, NFkB SMM inactive and mut p53 SMM inactive.
CC(C)NC(=O)N(C)C[C@@H]1OCCCC[C@H](C)Oc2ccc(NC(=O)Nc3ccc(C(F)(F)F)cc3)cc2C(=O)N([C@@H](C)CO)C[C@@H]1C was read as Myc binder active, STAT3 SMM inactive, NFkB SMM active and mut p53 SMM inactive.
Screening CCOC(=O)c1c(C)oc2ccc(S(=O)(=O)n3cc(-c4ccc(C)cc4)c(N)n3)cc12 returned Myc binder inactive, STAT3 SMM inactive, NFkB SMM inactive and mut p53 SMM inactive.
Screening Cc1noc(C)c1NC(=O)Nc1ccc2c(c1)C(=O)N([C@H](C)CO)C[C@H](C)[C@H](CN(C)C(=O)C1CCCCC1)OCCCC[C@H](C)O2 returned Myc binder inactive, STAT3 SMM active, NFkB SMM inactive and mut p53 SMM inactive.
C[C@@H]1CCCCO[C@H](CN(C)C)[C@@H](C)CN([C@H](C)CO)C(=O)c2cc(NC(=O)Nc3ccc(C(F)(F)F)cc3)ccc2O1 was read as Myc binder inactive, STAT3 SMM inactive, NFkB SMM inactive and mut p53 SMM inactive.
Screening CC(=O)Nc1ccc(NC(=O)CSc2nnc3c4ccccc4n(C)c3n2)cc1 returned Myc binder inactive, STAT3 SMM inactive, NFkB SMM inactive and mut p53 SMM inactive.
For COc1ccc(-c2oc3cc(OC)c(OC)c(O)c3c(=O)c2OC)cc1OC the results were Myc binder inactive, STAT3 SMM inactive, NFkB SMM inactive and mut p53 SMM inactive.
For O=C(O)CCN1C(=O)c2cccc3c([N+](=O)[O-])ccc(c23)C1=O the results were Myc binder active, STAT3 SMM inactive, NFkB SMM inactive and mut p53 SMM inactive.
For C[C@@H]1CN([C@@H](C)CO)C(=O)c2cc(NC(=O)Nc3ccc(C(F)(F)F)cc3)ccc2O[C@@H](C)CCCCO[C@@H]1CN(C)CC1CCCCC1 the results were Myc binder inactive, STAT3 SMM inactive, NFkB SMM active and mut p53 SMM inactive.

Screens as filed in PubChem.
